The values below come from PubChem BioAssay AID463218 (Sanford-Burnham Center for Chemical Genomics, 2010).

The structures appear in SMILES notation. Screen size: about 4,400 compounds; about 3,700 (84%) were called active.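 How the source made its calls: active means inhibition above about 39% in either of two replicate wells at 20 µM (limit read from the data); inactive means the rest.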 So high a share suggests a set chosen from earlier hits. Only a sample is shown.

As usually defined, the inhibition is the drop in the measured response relative to a control, in per cent.

The nature of the experiment: growth inhibition of tim23-1 ts yeast, retest – luminescence, single concentration, confirmation (AID 463218).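 Further: temperature-sensitive tim23-1 mutant grown at 25 °C; 0% = DMSO wells with yeast and 100% = medium wells without yeast.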 The following applies: S. cerevisiae tim23-1 growth, BacTiter-Glo luminescence, 24 h; at 20 µM; hits give high values.
`O=C1NC(Nc2nc3ccccc3s2)(C(F)(F)F)C(=O)N1C1CCCCC1` (stereo not given): the inhibition was 63.5% (active). With `Cc1ccoc1C(=O)Nc1cccc(Oc2ccccc2)c1`, the inhibition was 75.2% (active).

As to `CCC(C)c1ccc(NC(=O)COC(=O)C2CCCC2)cc1` (stereo not given), the inhibition was 49.4% (active).

Regarding `Cc1cccc(C)c1NC(=O)C(Cl)C(=O)c1ccccc1` (stereo not given), the inhibition is 68.8% (active).

Regarding `O=C(/C=C/c1ccc(Cl)c([N+](=O)[O-])c1)c1cccnc1`, the inhibition is 73.4% (active). In the case of `O=C(Nc1nc(-c2ccco2)c(-c2ccco2)s1)c1ccco1` it was 77.3% (active); in that of `O=C(N/N=C\c1cc(Br)c(Br)o1)C1COc2ccccc2O1` (stereo not given), 31% (inactive); in that of `CCOc1cc(NC(=O)c2ccccc2C(=O)O)c(OCC)cc1NC(=O)c1ccccc1F`, 66.5% (active). In the case of `COc1ccc2c(c1)C(=C(C#N)C#N)C(=O)N2CCc1ccccc1` it was -89.4% (inactive). In the case of `CCC1=NN(C(=O)Cc2ccc([N+](=O)[O-])cc2)C(O)(c2ccc(Br)cc2)C1` (stereo not given) it was 45.7% (active); in that of `Cc1cc(C)c(S(=O)(=O)c2ccccc2)c(OC(=O)c2c(F)cccc2Cl)n1`, 61.8% (active). With `COc1cccc(-c2sc3ccc(OC)cc3c2-c2ccc(OCCN3CCCCC3)cc2)c1`, the inhibition was 23.4% (inactive). In the case of `COc1ccc2c(c1)C(NS(=O)(=O)OCC(Cl)(Cl)Cl)CCC2` (stereo not given) it was 52.8% (active).

In the case of `O=C(NC(Nc1nc2ccc([N+](=O)[O-])cc2s1)(C(F)(F)F)C(F)(F)F)c1ccccc1`, the inhibition is 87.3% (active). The value for `COc1ccc(CNC(=O)/C(C#N)=C/c2cccc(OC)c2OC)cc1` was 76.6% (active); that for `COC(=O)N/N=C/c1ccc(-c2ccc(Cl)c(Cl)c2)o1` was 43.3% (active). In the case of `Cc1cccc(Nc2nc(-c3ccccc3)cs2)n1` it was 23.9% (inactive); in that of `O=C1c2ccccc2S(=O)(=O)N1CC(O)Cn1c2ccccc2c2ccccc21` (stereo not given), 90.8% (active). On to `COc1ccc(Oc2cn[nH]c2-c2ccc(OC)cc2O)cc1`, for which the inhibition is 59.6% (active). For `COc1ccc(C(=O)NCC(=O)N/N=C/c2ccc([N+](=O)[O-])o2)cc1OC`, the inhibition is 75.6% (active). `CC(C)(C)c1ccc(Oc2ccc(N)cc2)cc1`: the inhibition is 51.7% (active). The value for `CC1CC2=C(CC1/C=N/NC(N)=S)C(C)(C)CCC2` (stereo not given) was 43.6% (active). As to `CCOc1ccc(NC(=O)CCC(=O)N/N=C/c2ccc([N+](=O)[O-])s2)cc1`, the inhibition is 76.9% (active). In the case of `Oc1ccccc1-c1cc(-c2ccc(Cl)cc2)n[nH]1`, the inhibition is -21.6% (inactive).

As for `Cc1ccc(Oc2nc(-c3ccccn3)nc3ccccc23)cc1`, the inhibition is 46.1% (active). In the case of `N/C(=N\OC(=O)Nc1ccc(Cl)c(Cl)c1)c1ncc(C(F)(F)F)cc1Cl` it was 71.8% (active).

In the case of `O=C1C=C(c2cccc(Cl)c2O)C[C@@H](c2ccc(F)cc2)C1`, the inhibition was 51.5% (active). In the case of `N/C(Cc1ccc([N+](=O)[O-])cc1)=N\OC(=O)C1CCCCC1` it was 64.3% (active); in that of `Cc1ccc(S(=O)(=O)NC2CCCCCC2)cc1`, 37% (active); in that of `CC(C)NC(=O)/C(C#N)=C\c1ccc(N(C)C)c(Br)c1`, 62.2% (active). In the case of `COc1ccc(/C=C(\C#N)C(=O)ONC2=NCCCCC2)cc1` it was 81.6% (active); in that of `O=C(CSc1cccc2cccnc12)N/N=C/c1cccnc1`, 62% (active); in that of `COc1cc(/C=C(\C#N)c2nc3ccccc3[nH]2)ccc1O`, 54.2% (active).

For the molecule `Cc1cc(N)n2nc(-c3ccc(C(C)(C)C)cc3)cc2n1`, the inhibition was 72.7% (active). For the molecule `COC(=O)c1c(NC(=O)COc2ccc(Cl)cc2Cl)sc2c1CC(C)(C)NC2(C)C`, the inhibition is 63.6% (active). In the case of `Clc1ccc(C2CC(c3cccs3)n3ncnc3N2)cc1Cl` (stereo not given) it was 40.9% (active); in that of `O=C(Oc1ccc([N+](=O)[O-])cc1)c1ccc2ccccc2n1`, 70.7% (active). In the case of `Fc1ccccc1-c1cc2cc3c(cc2cn1)OCO3`, the inhibition is 59% (active). The value for `O=C(CC(O)(C(F)(F)F)C(F)(F)F)Nc1ccc(Cl)c(Cl)c1` was 92.1% (active); that for `CC(=O)Oc1ccc2c(c1)C(=O)c1ccccc1C2=O` was 68.2% (active). The value for `O=c1c(-c2ccc3c(c2)OCCO3)c(C(F)(F)F)oc2cc(O)cc(O)c12` was 63.5% (active); that for `CC(C)c1ccc(NC(=S)NC2CC3C=CC2C3)cc1` (stereo not given) was 36.4% (inactive).

Consider `COc1cc(NC(=O)c2cccs2)ccc1NC(=O)c1ccccc1Cl`, for which the inhibition was 42.2% (active). In the case of `C/C(=N\NC(=S)NCc1ccccc1)c1ccc(Cl)cc1` it was 36.7% (inactive). On to `Cc1ccc(C2CC(=O)NC(SCC(=O)OCc3ccccc3)=C2C#N)o1` (stereo not given), for which the inhibition was 53.8% (active). Regarding `Cc1nn(-c2ccccc2)c(Cl)c1/C=C/C(=O)c1ccc(O)cc1`, the inhibition was 43.2% (active).

For the molecule `Cc1cc(Nc2ccccc2)n(C(=O)c2ccc(N)cc2)n1`, the inhibition is 55.7% (active). Consider `CCc1nnc(NS(=O)(=O)c2ccc(NC(=S)NC(=O)/C=C/c3cccs3)cc2)s1`, for which the inhibition was 25.8% (inactive).

Regarding `Cn1nc(C(F)(F)F)c2cc(NC(=O)OCC(C)(C)C)sc21`, the inhibition is 41.3% (active). The value for `C=C1CCC(N(O)c2cc(C)on2)C(=C)CCC2C1CC2(C)C` (stereo not given) was 44.8% (active); that for `FC(F)(F)c1cccc(Nc2ncnc3ccccc23)c1` was 29% (inactive); that for `CCOC(=O)C1=C(C)N=c2s/c(=C\C(=O)OC)c(=O)n2C1c1ccc(OC)cc1` (stereo not given) was 55.2% (active). `O=c1ccc2c(-c3ccccc3S(=O)(=O)O)c3ccc(O)c(O)c3oc-2c1O`: the inhibition was 43.4% (active). The value for `Clc1ccc(Nc2ccc3ccccc3n2)cc1` was 43.8% (active). The value for `Nc1ccccc1SC(C[N+](=O)[O-])c1ccccc1` (stereo not given) was 89.4% (active); that for `COc1ccccc1-c1n[nH]c2c1[C@H](C)CC[C@H]2C(C)C` was 61.8% (active); that for `CC(=O)Oc1ccc(N(C(C)=O)S(=O)(=O)c2ccc3ccccc3c2)cc1Br` was 52.9% (active). On to `CCc1ccc2c(c1)C1(NN=C(c3ccccc3)S1)C(=O)N2` (stereo not given), for which the inhibition was 53.2% (active). The value for `CCCCCCc1ccc(O)cc1O` was 45.3% (active); that for `COc1cc(/C=N/Nc2nc3ccccc3s2)ccc1O` was 33.5% (inactive). `CCOc1ccccc1/C=c1\sc2nc(-c3ccco3)nn2c1=O`: the inhibition was 56.6% (active).

For `CSC(=S)N/N=C/c1c[nH]c2ccccc12`, the inhibition was 52.5% (active). In the case of `O=C(Nc1ccccc1)c1ccc2c(c1)OCCCO2`, the inhibition was 31.9% (inactive). The value for `Oc1c(Cl)cc(Cl)c(Cl)c1Cc1c(O)c(Cl)cc(Cl)c1Cl` was 95.3% (active); that for `N/C(=N\OC(=O)CCc1ccccc1)c1ccc(Cl)cc1` was 67.7% (active).
